Reference: the supplement of paper PMC11732987, “Enantioselective OTUD7B fragment discovery through chemoproteomics screening and high-throughput optimisation” (Communications Chemistry, 2025)
A number with no mark means an inactive call.

Key:
Test in all cases: log2 ratio of Biotin-Ahx-Ub-VS probe labelling (fragment/DMSO); higher = less target engagement (more negative = stronger competition), active = hit call of the paper (q ≤ 0.05, log2 ratio ≤ -1)
Conditions in all cases: compound concentration: 200 uM; treatment time: 3 h
OTUD6B = target: T1, OTUD6B (UniProt Q8N6M0)
T1 sequence (whole entry): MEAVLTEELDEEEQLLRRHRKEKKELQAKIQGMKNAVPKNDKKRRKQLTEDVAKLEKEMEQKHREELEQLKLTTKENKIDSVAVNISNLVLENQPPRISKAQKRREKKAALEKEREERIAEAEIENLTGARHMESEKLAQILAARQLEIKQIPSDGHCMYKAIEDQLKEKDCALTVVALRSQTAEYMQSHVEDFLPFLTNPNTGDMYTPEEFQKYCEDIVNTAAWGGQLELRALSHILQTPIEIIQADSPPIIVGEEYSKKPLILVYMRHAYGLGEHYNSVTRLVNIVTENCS
Procedure, shortened: (§1)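 HEK293T lysate (495 µg per sample, in Tris/CHAPS/IGEPAL buffer with protease inhibitors) was exposed in triplicate for 3 h to fragment at 200 µM or to vehicle, then to Biotin-Ahx-Ub-VS at 0.5 µM final for 1 h. Labelled DUBs were enriched on NeutrAvidin, digested with LysC and trypsin, and analysed by diaPASEF LC-MS/MS. Spectronaut label-free quantities were normalised to the global median, and values are average log2 ratios of fragment over vehicle from an unpaired t-test. Only proteins with ≥2 unique peptides were used.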

OTUD7B = target: T2, OTUD7B (UniProt Q6GQQ9)
T2 sequence (whole entry): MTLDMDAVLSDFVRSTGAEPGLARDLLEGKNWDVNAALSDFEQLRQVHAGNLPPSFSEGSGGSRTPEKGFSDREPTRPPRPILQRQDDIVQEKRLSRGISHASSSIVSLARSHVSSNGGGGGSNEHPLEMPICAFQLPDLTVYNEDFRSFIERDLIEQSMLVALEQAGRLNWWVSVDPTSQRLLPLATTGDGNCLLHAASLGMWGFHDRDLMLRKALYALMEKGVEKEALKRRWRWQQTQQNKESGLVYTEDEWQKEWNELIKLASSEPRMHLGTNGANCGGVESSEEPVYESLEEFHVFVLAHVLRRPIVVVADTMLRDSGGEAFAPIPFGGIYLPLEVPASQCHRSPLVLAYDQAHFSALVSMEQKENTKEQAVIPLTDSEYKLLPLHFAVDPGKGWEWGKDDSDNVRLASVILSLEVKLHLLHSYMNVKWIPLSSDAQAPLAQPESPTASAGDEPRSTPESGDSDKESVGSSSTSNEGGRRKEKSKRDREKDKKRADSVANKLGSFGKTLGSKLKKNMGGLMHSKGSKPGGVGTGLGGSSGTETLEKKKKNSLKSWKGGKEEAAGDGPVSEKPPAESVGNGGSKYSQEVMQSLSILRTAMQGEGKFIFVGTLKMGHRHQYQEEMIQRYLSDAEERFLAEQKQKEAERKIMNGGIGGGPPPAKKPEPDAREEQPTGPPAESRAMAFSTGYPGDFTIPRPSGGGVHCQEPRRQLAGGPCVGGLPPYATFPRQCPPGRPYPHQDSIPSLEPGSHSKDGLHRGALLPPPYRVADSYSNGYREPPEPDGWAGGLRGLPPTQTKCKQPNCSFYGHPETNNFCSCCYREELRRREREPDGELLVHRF
Procedure, shortened: as §1

PRPF8 = PRPF8 (UniProt Q6P2Q9)
Procedure, shortened: as §1

PSMD7 = target: T3, PSMD7 (UniProt P51665)
T3 sequence (whole entry): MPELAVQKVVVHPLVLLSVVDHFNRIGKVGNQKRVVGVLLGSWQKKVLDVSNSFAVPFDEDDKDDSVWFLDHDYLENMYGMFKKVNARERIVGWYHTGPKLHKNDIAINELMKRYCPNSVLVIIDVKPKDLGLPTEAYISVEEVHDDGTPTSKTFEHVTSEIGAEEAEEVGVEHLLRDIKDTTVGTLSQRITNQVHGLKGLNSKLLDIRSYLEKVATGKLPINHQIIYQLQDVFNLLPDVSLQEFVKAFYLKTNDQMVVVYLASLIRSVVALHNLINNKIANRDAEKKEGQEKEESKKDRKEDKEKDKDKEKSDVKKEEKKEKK
Procedure, shortened: as §1

UCHL1 = UCHL1 (UniProt P09936)
UCHL1, sequence (P09936 whole entry, looked up): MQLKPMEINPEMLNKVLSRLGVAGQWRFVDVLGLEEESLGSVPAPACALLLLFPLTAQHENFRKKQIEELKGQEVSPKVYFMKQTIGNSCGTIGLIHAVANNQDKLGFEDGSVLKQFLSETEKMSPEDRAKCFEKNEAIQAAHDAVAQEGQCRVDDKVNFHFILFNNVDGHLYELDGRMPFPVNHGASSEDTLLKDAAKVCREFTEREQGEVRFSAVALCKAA
Procedure, shortened: as §1

UCHL3 = target: T4, UCHL3 (UniProt P15374)
T4 sequence (whole entry): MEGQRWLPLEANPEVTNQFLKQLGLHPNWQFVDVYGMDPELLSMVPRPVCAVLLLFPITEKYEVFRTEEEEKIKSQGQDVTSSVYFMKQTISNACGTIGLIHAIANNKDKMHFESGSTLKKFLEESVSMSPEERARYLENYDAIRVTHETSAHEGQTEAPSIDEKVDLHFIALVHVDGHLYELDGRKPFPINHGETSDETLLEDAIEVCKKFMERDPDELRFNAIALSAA
Procedure, shortened: as §1

UCHL5 = target: T5, UCHL5 (UniProt Q9Y5K5)
T5 sequence (whole entry): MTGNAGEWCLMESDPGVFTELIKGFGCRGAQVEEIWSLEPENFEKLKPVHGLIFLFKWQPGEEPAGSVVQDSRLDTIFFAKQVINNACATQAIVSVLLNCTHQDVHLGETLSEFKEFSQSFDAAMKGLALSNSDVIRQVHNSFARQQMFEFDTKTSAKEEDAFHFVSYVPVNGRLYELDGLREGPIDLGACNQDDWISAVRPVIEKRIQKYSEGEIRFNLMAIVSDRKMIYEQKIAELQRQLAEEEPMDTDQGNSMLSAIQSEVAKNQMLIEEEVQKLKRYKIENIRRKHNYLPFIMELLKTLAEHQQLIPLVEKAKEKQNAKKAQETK
Procedure, shortened: as §1

USP10 = USP10 (UniProt Q14694)
USP10, sequence (Q14694 whole entry): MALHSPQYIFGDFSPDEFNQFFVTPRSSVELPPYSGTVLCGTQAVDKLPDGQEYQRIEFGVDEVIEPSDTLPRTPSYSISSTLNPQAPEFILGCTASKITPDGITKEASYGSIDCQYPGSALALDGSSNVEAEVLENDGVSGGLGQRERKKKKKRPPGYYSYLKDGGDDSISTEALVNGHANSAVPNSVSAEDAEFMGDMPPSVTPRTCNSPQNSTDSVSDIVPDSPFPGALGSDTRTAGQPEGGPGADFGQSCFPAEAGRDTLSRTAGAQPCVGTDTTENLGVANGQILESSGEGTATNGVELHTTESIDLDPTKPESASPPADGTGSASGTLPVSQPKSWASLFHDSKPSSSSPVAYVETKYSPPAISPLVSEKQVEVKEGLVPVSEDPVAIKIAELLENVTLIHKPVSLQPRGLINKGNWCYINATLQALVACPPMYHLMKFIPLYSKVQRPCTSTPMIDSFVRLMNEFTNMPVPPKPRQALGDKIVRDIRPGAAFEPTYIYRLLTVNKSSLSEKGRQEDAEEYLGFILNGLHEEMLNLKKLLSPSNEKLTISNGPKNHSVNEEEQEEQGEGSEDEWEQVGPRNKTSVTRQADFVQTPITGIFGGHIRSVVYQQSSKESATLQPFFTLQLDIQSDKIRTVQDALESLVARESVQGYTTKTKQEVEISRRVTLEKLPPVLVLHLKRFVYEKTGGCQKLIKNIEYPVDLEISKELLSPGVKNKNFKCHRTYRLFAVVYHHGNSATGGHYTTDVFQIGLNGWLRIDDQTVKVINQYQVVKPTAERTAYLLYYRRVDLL
Procedure, shortened: as §1

USP15 = target: T6, USP15 (UniProt Q9Y4E8)
T6 sequence (whole entry): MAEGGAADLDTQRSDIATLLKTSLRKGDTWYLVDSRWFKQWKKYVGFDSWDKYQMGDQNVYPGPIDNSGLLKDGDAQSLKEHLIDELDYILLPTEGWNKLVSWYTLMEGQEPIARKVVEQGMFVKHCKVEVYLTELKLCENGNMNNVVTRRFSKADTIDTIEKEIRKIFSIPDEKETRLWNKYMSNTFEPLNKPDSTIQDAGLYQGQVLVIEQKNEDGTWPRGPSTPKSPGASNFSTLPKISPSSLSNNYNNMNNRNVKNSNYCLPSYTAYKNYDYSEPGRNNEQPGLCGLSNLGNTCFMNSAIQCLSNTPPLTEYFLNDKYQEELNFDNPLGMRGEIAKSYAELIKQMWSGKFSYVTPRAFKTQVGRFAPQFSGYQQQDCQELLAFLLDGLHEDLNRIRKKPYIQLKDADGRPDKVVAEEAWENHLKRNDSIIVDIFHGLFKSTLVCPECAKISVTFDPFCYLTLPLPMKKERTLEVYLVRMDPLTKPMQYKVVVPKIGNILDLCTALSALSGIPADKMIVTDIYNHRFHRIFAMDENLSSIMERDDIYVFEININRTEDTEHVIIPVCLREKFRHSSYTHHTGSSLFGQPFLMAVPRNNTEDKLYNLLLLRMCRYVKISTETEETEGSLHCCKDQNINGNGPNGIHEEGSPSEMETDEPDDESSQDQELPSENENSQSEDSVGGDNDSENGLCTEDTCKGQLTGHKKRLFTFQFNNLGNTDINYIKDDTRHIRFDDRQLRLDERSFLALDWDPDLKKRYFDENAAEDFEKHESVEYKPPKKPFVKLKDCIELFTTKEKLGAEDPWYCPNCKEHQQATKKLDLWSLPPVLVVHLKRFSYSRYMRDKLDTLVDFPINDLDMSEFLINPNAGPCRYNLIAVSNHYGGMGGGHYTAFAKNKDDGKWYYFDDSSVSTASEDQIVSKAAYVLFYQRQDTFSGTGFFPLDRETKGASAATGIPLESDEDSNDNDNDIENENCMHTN
Procedure, shortened: as §1

USP16 = USP16 (UniProt Q9Y5T5)
USP16, sequence (Q9Y5T5 whole entry, looked up): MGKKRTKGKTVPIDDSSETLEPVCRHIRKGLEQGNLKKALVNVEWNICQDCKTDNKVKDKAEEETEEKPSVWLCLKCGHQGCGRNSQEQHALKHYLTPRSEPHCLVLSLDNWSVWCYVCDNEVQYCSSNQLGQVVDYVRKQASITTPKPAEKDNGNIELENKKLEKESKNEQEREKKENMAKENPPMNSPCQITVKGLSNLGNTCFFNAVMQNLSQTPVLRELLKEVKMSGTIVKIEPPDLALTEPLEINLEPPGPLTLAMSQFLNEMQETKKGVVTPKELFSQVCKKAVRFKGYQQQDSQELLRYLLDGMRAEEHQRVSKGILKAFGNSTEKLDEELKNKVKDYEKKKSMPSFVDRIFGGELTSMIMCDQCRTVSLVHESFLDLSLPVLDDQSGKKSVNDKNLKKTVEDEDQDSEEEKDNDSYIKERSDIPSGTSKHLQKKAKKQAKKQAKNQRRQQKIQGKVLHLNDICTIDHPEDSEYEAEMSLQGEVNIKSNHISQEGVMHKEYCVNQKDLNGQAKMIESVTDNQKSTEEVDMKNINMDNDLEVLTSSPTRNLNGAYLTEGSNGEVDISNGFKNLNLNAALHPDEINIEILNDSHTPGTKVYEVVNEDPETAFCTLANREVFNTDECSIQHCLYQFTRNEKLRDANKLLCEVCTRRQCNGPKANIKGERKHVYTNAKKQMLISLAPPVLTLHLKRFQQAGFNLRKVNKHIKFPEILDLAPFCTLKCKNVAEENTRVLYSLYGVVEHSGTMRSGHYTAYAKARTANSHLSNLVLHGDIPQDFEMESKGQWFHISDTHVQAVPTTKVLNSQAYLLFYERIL
Procedure, shortened: as §1

In the case of `O=C(CCl)NC1CCOc2ccccc21` (stereo not given), the “log2 ratio of Biotin-Ahx-Ub-VS probe labelling” value (shortened to “log2 ratio”) (OTUD6B) is reported as -0.54, the “log2 ratio” value (OTUD7B) is reported as -2.14 (active) and the “log2 ratio” value (PRPF8) is reported as -0.152. For the same compound, the “log2 ratio” value (PSMD7) was -0.0224, the “log2 ratio” value (UCHL1) was -1.84 (active) and the “log2 ratio” value (UCHL3) was -0.57. For the same compound, the “log2 ratio” value (UCHL5) was -1.08 (active), the “log2 ratio” value (USP10) was -0.255 and the “log2 ratio” value (USP15) was -0.851. The “log2 ratio” value (USP16) was -0.325.
